Values joined by “and” are separate entries in the source; they are usually repeats but may differ in a detail not shown here. Equal values may be shown once. In all, about 5,500 compounds went through this assay and about 2,000 (36%) were called active. Another 18% or so got no clear call; they are omitted. No stated cut-off is given here; in the data, active means normalized growth mostly below about 0.91 (no sharp cut-off); inconclusive means no clear call, values can overlap the other calls; inactive means mostly above about 0.92. This is one part of the list.
Assay: chemical genetic growth profiling, strain panel (AID 1159580);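 further: tested at 20 µM; growth read once vehicle control cultures reached saturation at 30 °C; 1 = growth at the plate median or of vehicle wells; lower values mean less growth of the strain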
Conditions: S. cerevisiae deletion strains, growth OD

Measured: normalized growth

CC(=O)NCc1c(I)c(NC(C)=O)c(I)c(C(=O)O)c1I
inactive: locus YAL013W, strain DEP1, active compounds read low 0.997 | locus YAL021C, strain ccr4, active compounds read low 0.989 | locus YAL026C, strain drs2, active compounds read low 0.997 | locus YAL030W, strain snc1, active compounds read low 1 | locus YBL061C, strain skt5, active compounds read low 0.994 | locus YBR009C, strain hhf1, active compounds read low 0.991 | locus YBR021W, strain FUR4, active compounds read low 1.02 | locus YBR023C, strain chs3, active compounds read low 0.993 | locus YBR171W, strain sec66, active compounds read low 0.995 | locus YBR229C, strain ROT2, active compounds read low 0.999 | locus YBR231C, strain swc5, active compounds read low 1 | locus YBR279W, strain paf1, active compounds read low 0.989 | locus YCL011C, strain gbp2, active compounds read low 1 | locus YCL016C, strain dcc1, active compounds read low 0.993 | locus YCL029C, strain bik1, active compounds read low 0.982 | locus YCL061C, strain MRC1, active compounds read low 0.983 | locus YCL069W, strain vba3, active compounds read low 1 | locus YCR088W, strain abp1, active compounds read low 1 | locus YDL005C, strain med2, active compounds read low 1 | locus YDL035C, strain GPR1, active compounds read low 1.01 | locus YDL040C, strain nat1, active compounds read low 1 | locus YDL074C, strain BRE1, active compounds read low 0.982 | locus YDL101C, strain DUN1, active compounds read low 0.991 | locus YDL134C, strain PPH21, active compounds read low 0.999 | locus YDL185W, strain tfp1, active compounds read low 0.959 | locus YDL192W, strain arf1, active compounds read low 0.99 | locus YDR001C, strain nth1, active compounds read low 1.01 | locus YDR069C, strain doa4, active compounds read low 0.999 | locus YDR101C, strain arx1, active compounds read low 0.996 | locus YDR137W, strain rgp1, active compounds read low 1.01 | locus YDR150W, strain NUM1, active compounds read low 0.995 | locus YDR159W, strain sac3, active compounds read low 0.99 | locus YDR162C, strain NBP2, active compounds read low 0.997 | locus YDR195W, strain ref2 0.989 | locus YDR297W, strain sur2, active compounds read low 0.995 | locus YDR318W, strain mcm21, active compounds read low 0.984 | locus YDR334W, strain swr1, active compounds read low 0.999 | locus YDR335W, strain msn5, active compounds read low 1.01 | locus YDR388W, active compounds read low 0.998 | locus YDR392W, strain spt3, active compounds read low 0.957 | locus YDR502C, strain sam2, active compounds read low 1 | locus YEL003W, strain gim4, active compounds read low 1.01 | locus YEL037C, strain rad23, active compounds read low 1 | locus YEL061C, strain CIN8 (second series), active compounds read low 1 | locus YEL061C, strain CIN8, active compounds read low 0.997 | locus YER015W, strain faa2, active compounds read low 0.987 | locus YER016W, strain bim1, active compounds read low 1 | locus YER110C, active compounds read low 0.996 | locus YER111C, strain swi4, active compounds read low 0.994 | locus YER155C, strain BEM2 (second series), active compounds read low 1.01 | locus YER155C, strain BEM2, active compounds read low 0.998 | locus YER167W, strain BCK2, active compounds read low 1 | locus YFR010W, strain ubp6, active compounds read low 0.998 | locus YGL078C, strain dbp3, active compounds read low 1 | locus YGL086W, strain mad1, active compounds read low 1.02 | locus YGL167C, strain pmr1, active compounds read low 0.992 | locus YGL173C, strain kem1, active compounds read low 0.995 | locus YGL227W, strain vid30, active compounds read low 1 | locus YGL240W, strain doc1, active compounds read low 0.986 | locus YGL248W, strain PDE1, active compounds read low 1.01 | locus YGL253W, strain hxk2, active compounds read low 0.996 | locus YGR078C, strain PAC10, active compounds read low 1 | locus YGR135W, strain pre9, active compounds read low 0.997 | locus YGR229C, strain SMI1, active compounds read low 1 | locus YGR252W, strain gcn5, active compounds read low 1.16 | locus YHR013C, strain ard1, active compounds read low 0.997 | locus YHR027C, strain rpn1, active compounds read low 1.01 | locus YHR030C, strain SLT2, active compounds read low 0.996 and 1.01 | locus YHR079C, strain IRE1 (second series), active compounds read low 0.992 | locus YHR079C, strain IRE1, active compounds read low 1.02 | locus YHR094C, strain hxt1, active compounds read low 0.98 | locus YHR129C, strain ARP1, active compounds read low 0.997 | locus YHR142W, strain chs7, active compounds read low 1.02 | locus YHR200W, strain rpn10, active compounds read low 0.988 | locus YIL066C, strain RNR3, active compounds read low 1 | locus YIL073C, strain SPO22, active compounds read low 0.986 | locus YIL125W, strain kgd1, active compounds read low 0.99 | locus YIR030C, strain dcg1, active compounds read low 0.993 | locus YJL092W, strain hpr5, active compounds read low 0.998 | locus YJL095W, strain BCK1 (second series), active compounds read low 1 | locus YJL095W, strain BCK1, active compounds read low 0.98 and 1.02 | locus YJL115W, strain asf1, active compounds read low 0.993 | locus YJL129C, strain trk1, active compounds read low 0.995 | locus YJL134W, strain LCB3, active compounds read low 1 | locus YJL154C, strain vps35, active compounds read low 1 | locus YJL164C, strain tpk1, active compounds read low 0.996 | locus YJL166W, strain qcr8, active compounds read low 0.991 | locus YJL168C, strain set2, active compounds read low 0.992 | locus YJL187C, strain SWE1 (second series), active compounds read low 0.987 | locus YJL187C, strain SWE1, active compounds read low 1.02 | locus YJR043C, strain POL32, active compounds read low 0.982 | locus YJR066W, strain TOR1, active compounds read low 0.974
